A word on the inhibition: it is the change of the read-out against control, counted positive when it falls.

Molecules are shown by their SMILES. About 370 (0.13%) of roughly 290,000 compounds were called active. Only a selection was taken, and actives are over-represented in it overall. Entries with a potency or affinity are not part of this list. A number with no mark means an inactive call.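 How the source made its calls: active means spots per cell inhibited over 60%, with over 100 cells counted and total cytoplasm intensity under 500,000; inconclusive means wells with under 100 cells, flagged as likely toxic; inactive means the rest.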

The test deals with G-protein coupled receptor 55 (Homo sapiens) (UniProt Q9Y2T6). Kind of test: inhibition of LPI-stimulated GPR55 beta-arrestin translocation – imaging, U2OS, beta-arrestin-GFP, LPI agonist, primary screen (AID 2013).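 Further: U2OS cells stably carrying GPR55 and arrestin-GFP stimulated by 5 µM LPI near EC80; imaged beta-arrestin-GFP aggregate spots per cell after agonist stimulation; plate controls were LPI-stimulated DMSO wells for no effect and DMSO wells without LPI for full effect.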 Conditions: LPI antagonism, at 10 µM, active compounds read high.
Chain of G-protein coupled receptor 55 (Homo sapiens) (Q9Y2T6 whole entry, looked up): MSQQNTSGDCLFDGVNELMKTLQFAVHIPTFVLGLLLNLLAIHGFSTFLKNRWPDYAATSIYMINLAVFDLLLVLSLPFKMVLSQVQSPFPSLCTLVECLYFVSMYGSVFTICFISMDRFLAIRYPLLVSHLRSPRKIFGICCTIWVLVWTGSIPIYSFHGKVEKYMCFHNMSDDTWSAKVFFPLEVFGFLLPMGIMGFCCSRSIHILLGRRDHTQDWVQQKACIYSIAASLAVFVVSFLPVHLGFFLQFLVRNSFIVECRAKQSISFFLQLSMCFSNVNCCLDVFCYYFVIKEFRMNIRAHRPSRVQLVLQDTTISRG
Turning to `CC1CCCN(C(=O)Cn2nnc(-c3ccccc3F)n2)C1` (stereo not drawn), the inhibition was 4.4%.
Take `CCOc1ccc(CN2CCNC(=O)C2CC(=O)NCc2csc(C)n2)cc1` (stereo not drawn): the inhibition was -5.2%.
For `N#CC(C#N)=C1C=C2C=C(N3CCCCC3)CCC2CC1` (stereo not drawn), the inhibition is 3.1%.
For the compound `c1ccc(OCCOc2ccccc2-c2nnco2)cc1`, the inhibition was -6.8%.
On to `Cc1c([C@H]2[C@@H](CC#N)C2(C)C)c2ccccc2n1C`, for which the inhibition was -0.3%.
Turning to `Cc1cc(C(=O)CSc2nnnn2-c2ccc(O)cc2)c(C)n1C`, the inhibition was 3.7%.
As for `Cc1ccc(NC(=O)COC(=O)C2CC3C=CC2C3)cc1S(=O)(=O)N1CCCCC1` (stereo not drawn), the inhibition is 64.8% (active).
For the compound `O=C(Cn1c(=O)c2cccn2c2cccnc21)N1CCN(c2ccc(Cl)cc2)CC1`, the inhibition was -2.4%.
The same measure for `COc1ccc(C(OC(=O)c2ccco2)C(=O)NCc2ccco2)cc1` (stereo not drawn): 14.6%.
Regarding `Nc1c(S(=O)(=O)O)cc(NC(=O)c2ccccc2)c2c1C(=O)c1ccccc1C2=O`, the inhibition was 0.8%.
As to `Cc1ccccc1NC1=C/C(=N\S(=O)(=O)c2cccs2)c2ccccc2C1=O`, the inhibition was -11.4%.
The same measure for `COc1ccc(C)cc1Nc1n[n+](-c2ccccc2)c(-c2ccc(C(=O)O)cc2)s1`: 4.6%; for `C=CCOc1c(CNc2cccc(C(=O)O)c2)cccc1OC`: 4.5%.
In the case of `COc1ccc(C(OCC(O)CNCCc2ccccc2)c2ccc(OC)cc2)cc1` (stereo not drawn), the inhibition is 8.1%.
Take `CC(=O)N(c1ccccc1)C1CC(C)N(C(=O)c2ccccc2)c2ccccc21` (stereo not drawn): the inhibition is 13.6%.
Take `Cc1c(CCOC(=O)c2ccccc2)sc[n+]1CC(=O)c1ccc(Br)cc1`: the inhibition is -14%.
Turning to `O=C(NCCc1ccc(Cl)cc1)c1cc2ccccn2n1`, the inhibition is 6.6%.
For the compound `C=C(C)CSc1nc2ncc(Cl)cc2[nH]1`, the inhibition was 17.6%.
As for `CSc1nc2ccc(S(=O)(=O)N3CCCCC3)cc2s1`, the inhibition is 10.7%.
Regarding `CCCCNC(=S)N(C)/N=C/c1sc(N2CCCCC2)nc1-c1cccs1`, the inhibition was 11.7%.
To `COc1ccc(S(=O)(=O)N2CCCOC2CNC(=O)C(=O)NCc2ccccc2F)cc1C` (stereo not drawn) belongs 22%; to `CC(=O)N1CCOc2ccc(S(=O)(=O)Nc3ccc(Cl)cn3)cc21`, -3.3%; to `N#CCC(=O)Nc1ccc(C(=O)OCC(=O)Nc2ccccc2-c2ccccc2)cc1`, 6.7%.
The same measure for `O=C1/C(=C\c2ccc(O)c(O)c2)C(c2ccccc2)=NN1c1ccccc1`: -3.8%; for `CCC(Sc1nc(N)cc(=O)[nH]1)C(=O)NC(C(=O)OC)c1ccccc1` (stereo not drawn): 3.4%; for `CC(=O)Nc1ccc(Nc2nc(C(F)(F)F)nc3c2nnn3Cc2ccccc2Cl)cc1`: -4.9%.
For the compound `CCOc1ccccc1NC(=O)Nc1ccc(Br)cn1`, the inhibition is 13.3%.
For `COCCCNC(=O)CCc1ccccc1`, the inhibition is -1.2%.
Take `COc1ccc(Br)cc1/C=N/Nc1cccc(C(=O)O)c1`: the inhibition is 1%.
As to `COc1cc(/C=N/NC(=O)c2cccc3ccccc23)cc(OC)c1O`, the inhibition was 16.9%.
`COc1cc(NS(=O)(=O)c2ccc(Nc3nc(-c4ccccn4)cs3)cc2)nc(OC)n1`: the inhibition is 2.2%.
With `C[C@H](NC(=O)c1nc[nH]c1C(=O)NCc1ccc(CNC(=O)OC(C)(C)C)cc1)C(=O)OC(C)(C)C`, the inhibition is 18.1%.
On to `O=C(NC(=S)Nc1ccccc1N1CCOCC1)c1ccc([N+](=O)[O-])cc1`, for which the inhibition is 5%.
On to `COc1ccc(CCNC(=O)[C@H](C)NC(=O)[C@@H]2CSC3c4ccccc4C(=O)N32)cc1` (stereo partly drawn), for which the inhibition is 9.5%.
On to `CC(C)CNC(=S)N1CCC(c2nc(-c3ccc(F)cc3)no2)CC1`, for which the inhibition is 6.8%.
As to `CCOC(=O)c1sc(NC(=O)c2cc(-c3ccccc3C)nc3ccccc23)c(C#N)c1C`, the inhibition was -36.6%.
For the compound `CC(C)C(=O)Nc1ccc2c(c1)nc(CCN1CCCCC1)n2C`, the inhibition was -5.6%.
Turning to `CCOC(=O)c1c(NC(=O)c2ccncc2)sc(C)c1C`, the inhibition was -0.7%.
To `C=CCOc1ccc(/C=N/NC(=O)CN2CCOCC2)cc1OCC` belongs -14.5%; to `CC(=O)N(C1CC(C)C(C#N)(C#N)C1(C#N)C#N)N(C)C` (stereo not drawn), 7.5%; to `CN1Cc2c(N3CCOCC3)nc3sc(C(=O)c4ccccc4)c(N)c3c2CC1(C)C`, 1.2%.
As to `Cc1nc(SCC(=O)c2cc3ccccc3oc2=O)c(C#N)c(-c2ccccc2)c1C(=O)Nc1ccccc1`, the inhibition was 3.8%.
To `Cc1cccc(NC(=O)C2C3C=CC4(O3)C2C(=O)N(CCCN2CCCC2)C4C(=O)NC2CCCC(C)C2C)c1` (stereo not drawn) belongs -6.5%.
Regarding `CC(=O)N1CCN(c2ccc(NC(=O)c3ccc(F)cc3)cc2)CC1`, the inhibition was 4.7%.
Consider `Cc1c(Br)cc(C(=O)NCCCN2CCOCC2)c(C)c1C`, for which the inhibition is -19.3%.
For `CCOC(=O)C1=C(C)NC(C)=C(C(=O)OC)C1c1cccc(Cl)c1Cl` (stereo not drawn), the inhibition is 85.2% (active).
Consider `CCN(CC)c1ccc(/C=N/n2c(C)nc3ccccc3c2=O)cc1`, for which the inhibition was -7.1%.
As to `CC(C)CC1(C)NC(=O)N(Cc2cc([N+](=O)[O-])cc3c2OCOC3)C1=O` (stereo not drawn), the inhibition was -6.2%.
For the compound `CC(=NCCc1ccccc1)C1=C(O)COC1=O`, the inhibition was 13.7%.
With `COc1cc2c(cc1OC)-c1nc3ccccc3c(=O)n1C(C)(C)C2`, the inhibition is 4.8%.
For `Cc1cc(N)n2nc(C)c(-c3ccccc3)c2n1`, the inhibition is -2.4%.
Take `CCOC(=O)C(C)(C)N(Cc1ccccc1C)S(=O)(=O)c1ccc(Cl)c([N+](=O)[O-])c1`: the inhibition was 44%.
As to `CCOC(=O)c1ccc(NC(=S)N2CCC(O)CC2)cc1`, the inhibition was 1%.
To `O=C(O)c1cccc(COc2ccccc2Cl)c1` belongs 4.2%.
With `CCOc1ccc(NC(=O)c2c[nH]n3c(=O)cc(C4CCN(C(=O)OC(C)(C)C)CC4)nc23)cc1`, the inhibition was 16.4%.
Take `N#C/C(=C/c1cn[nH]c1-c1ccc(Br)cc1)C(=O)O`: the inhibition is 3%.
Take `O=C(CN1C(=O)S/C(=C\c2ccc(Cl)cc2)C1=O)NCCCn1ccnc1`: the inhibition is -24.8%.
For `CNC(=S)N(CCc1c(C)[nH]c2ccc(C)cc12)Cc1cccs1`, the inhibition is -0.9%.
In the case of `Cc1ccc(/C=c2\s/c(=C(/C#N)C(=O)N3CCCC3)n(Cc3ccco3)c2=O)s1`, the inhibition was 5.1%.
The same measure for `CCCCn1c(-c2nn(C)cc2Cl)n[nH]c1=S`: 2.5%; for `C[C@H](NC(=O)c1[nH]cnc1C(=O)Nc1ccc(CNC(=O)OC(C)(C)C)cc1)C(=O)OCc1ccccc1`: 1.5%.
`Cc1ccc(/C=C2\C(=O)NC(=O)N2C)o1`: the inhibition is 6.8%.
The same measure for `Cc1ccc(NC(=O)c2cc(S(=O)(=O)N3CCc4ccccc43)cn2C)cc1`: 6.1%.
For `O=C(NC1CCCCC1)Sc1ccc(Cl)cc1`, the inhibition was -6%.
`Cc1cccc(OCC(=O)N2CCOCC2)c1`: the inhibition was 15.3%.
`Cc1ccccc1-n1cc(CNC(=O)CCc2nnc(CCc3ccccc3)o2)cn1`: the inhibition was 9.1%.
On to `S=C1Cc2ccccc2N1`, for which the inhibition is -4.5%.
On to `CCCCC(O)(CCCC)C(=O)NN(C(=O)c1cccnc1Cl)c1ccccc1`, for which the inhibition is 6.1%.
The same measure for `Cc1ccc(C(=O)N/C(=C/c2ccco2)C(=O)N2CCCCC2)cc1`: -6.4%.
To `CCCNC(=O)c1ccc(C2SCC(=O)N2Cc2ccccc2)cc1` (stereo not drawn) belongs 0%; to `Cc1ccc(-c2ccnc3cc(C)nn23)cc1`, 13.3%; to `Cc1ccc(N2C(=O)C3CCCN3C2=S)cc1C` (stereo not drawn), 3.3%.
Take `CCOC(=O)c1cnc2c(c(C)nn2C)c1Oc1ccc(OC)cc1`: the inhibition is 24.7%.
As for `O=C(Nc1ccccc1)c1ccccc1Oc1ccc(C(F)(F)F)cc1[N+](=O)[O-]`, the inhibition was 5.3%.
To `CCc1oc(C(=O)O)cc1COC` belongs 3.5%; to `COc1cccc(NCc2cc3c(C(C)(C)C)nn(-c4ccccc4)c3[nH]c2=O)c1`, 22.7%.
Regarding `O=C(CSc1nc2ccccc2c(=O)[nH]1)N1CCN(S(=O)(=O)c2ccccc2)CC1`, the inhibition was 2.8%.
As to `NC(=S)Cc1nc2n(n1)Cc1ccccc1-2`, the inhibition is 5.2%.
As to `COc1ccc(C(=O)NC(C)Cc2cnccn2)cc1OC1CCN(C(C)C)CC1` (stereo not drawn), the inhibition was 18.7%.
With `COc1cccc(OC)c1C1=NC(C)(C)CO1`, the inhibition is 6.1%.
As to `CN(C(=O)c1ccc(OC2CCN(Cc3ccccn3)CC2)cc1)C1CCCCC1`, the inhibition is -18.7%.
As for `Cc1sc(NC(=O)c2cc(-c3ccccc3)nc3ccccc23)c(C(N)=O)c1C`, the inhibition was -0.9%.
In the case of `CCOC(=O)C1CCN(CC(=O)Nc2ccc(OC)c(Cl)c2)CC1`, the inhibition was 17.5%.
As for `Fc1ccc(Nc2nc(NCc3ccco3)c3ccccc3n2)cc1`, the inhibition is 60.1%.
On to `Cn1c(=O)c(C(=O)NCCc2ccccc2)c(O)c2ccccc21`, for which the inhibition was 11.2%.
In the case of `CC(C)CCNC(=O)CN(Cc1ccc(F)cc1)C(=O)CCC(=O)Nc1ccccn1`, the inhibition was 4.6%.
For `CCN(CC)S(=O)(=O)c1cc(C(=O)Nc2cc(C)[nH]n2)ccc1Cl`, the inhibition was 17.6%.
The same measure for `O=C(CNC1CCCCC1)N1CCc2ccccc2C1`: -1.3%.
Turning to `COc1cccc(C(c2nnnn2Cc2ccco2)N2CCN(c3cccc(C)c3C)CC2)c1OC` (stereo not drawn), the inhibition was 99.7% (active).
Regarding `CCN1CCN(CCNC(=O)c2ccc3c(c2)N(Cc2ccc(F)cc2)C(=O)/C(=C/c2ccccc2)S3)CC1`, the inhibition was 70.3% (active).
Turning to `CCS(=O)(=O)c1ccc(-c2csc(-c3ccccc3)n2)c(Cl)c1Cl`, the inhibition is 31.4%.
`COc1ccc(C(=O)Nc2ccc(/C(C)=N/NC(=O)c3ccncc3)cc2)cc1`: the inhibition is 10.6%.
On to `CCCCCCCCOC(=O)c1c(CSC(=N)N)n(C)c2cc(Br)c(OC(C)=O)cc12`, for which the inhibition was 23.7%.
